Results on 94 molecules are retold here after PubChem BioAssay AID687020 (Broad Institute, 2013).

Molecules are shown by their SMILES. The whole screen tested about 1,400 compounds, of which about 100 (7.1%) were called active. How the calls were made is not given here. Not all results are given here. Where a call stands in place of a potency, no number is given. Potency and affinity values are given separately.

A short description of the assay: viability loss in Vero cells – cell-based, plate reader, cherry-pick samples, cytotoxicity control, dose response (AID 687020).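 Further: compounds incubated with cells for three days before luminescence read.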 To be noted: series mostly up to 19.5 µM.
For `C[C@H](CCC(=O)O)[C@H]1CC[C@H]2[C@@H]3CC[C@@H]4C[C@H](O)CC[C@]4(C)[C@H]3C[C@H](O)[C@]12C`, the outcome was inactive. The value for `Cc1oc2c(C)c3oc(=O)c(CCC(=O)NCCN4CCOCC4)c(C)c3cc2c1C` was “inactive”; that for `CC(Oc1ccc(Cl)cc1Cl)C(=O)NCCCN1CCOCC1` (centres undefined) was “inactive”; that for `O=C(NC1CCCCC1)N[C@H]1C=C[C@@H](CC(=O)N2CCOCC2)O[C@@H]1CO` was “inactive”. Under `CN(CC(=O)Nc1ccccc1C(=O)NC1CC1)Cc1ccccc1F` stands “inactive”; under `CCCCCC(=O)NC1CCCCN(C)C1=O` (centres undefined), “inactive”.

For `CC(=O)NCCNc1nc(NCc2cccs2)nc2ccsc12`, the result was inactive. The value for `COc1ccc(N2CCN(Cc3nc4c(c(=O)[nH]c(=O)n4C)n3Cc3cccc(Cl)c3)CC2)cc1` was “inactive”; that for `NC(c1csc(NC(=O)Nc2cccc(Cl)c2)n1)C1CCCCC1` (centres undefined) was “inactive”. The value for `Cc1ccc(Cn2cc(CN3CC(N(C)C)CS3(=O)=O)nn2)cc1` (centres undefined) was “inactive”.

`CC(C)(C)OC(=O)NC(CC(=O)OCc1ccccc1)C(=O)O` (centres undefined): the call was inactive. Consider `O=S(=O)(c1ccc(=S)[nH]c1)N1CCN(Cc2ccccc2)CC1`, for which the call was inactive. Consider `O=C(O)C(Cc1ccc(Cl)cc1)NS(=O)(=O)c1ccc(Cl)cc1` (centres undefined), for which the outcome was inactive. The value for `O=C(O)C1C2C=CC(C2)C1C(=O)NCc1ccccc1` (centres undefined) was “inactive”; that for `O=C(Nc1cc(F)cc(F)c1)c1sc(Cl)nc1-c1ccccc1` was “inactive”; that for `CCS(=O)(=O)N1CCC2(CC1)OCCN2S(=O)(=O)c1ccccc1` was “inactive”. Under `NC(=O)C1CCN(C(=O)C2(NC(=O)Nc3cccc(F)c3)CCCCC2)CC1` stands “inactive”; under `CCCCN1C[C@H](Cc2ccccc2)[C@@H](CC(=O)NCc2ccc(OC)cc2)C1=O`, “inactive”; under `COc1ccc(CNC(=O)C[C@H]2C(=O)N(Cc3ccccc3)C[C@@H]2Cc2ccccc2)cc1`, “inactive”. Under `CCCCn1nc(C(=O)Nc2ccc3c(c2)OCO3)c2ccccc2c1=O` stands “inactive”; under `CO[C@@H]1CN(C)C(=O)c2ccc(NS(=O)(=O)c3cccc(F)c3)cc2OC[C@@H](C)N(C(=O)Cc2cccnc2)C[C@H]1C`, “inactive”; under `COc1ccc(-c2csc(C(C)(O)c3ccc(F)c(F)c3)n2)cc1OC` (centres undefined), “inactive”.

As to `COc1cc(NC(=O)c2nccn2C)cc(C(=O)Nc2cccc(C(F)(F)F)c2)c1`, the outcome was inactive. For `COc1ccc(NC(=O)CN2CCc3ccccc3C2)cc1S(=O)(=O)N1CCOCC1`, the call was inactive. The value for `COc1ccc(CCC(=O)Nc2cc(S(=O)(=O)N3CCOCC3)ccc2OC(C)C)cc1` was “inactive”; that for `CCCNC(=O)N1CC2(C1)CN(Cc1cccc(F)c1)[C@@H](CO)c1[nH]c3cc(OC)ccc3c12` was “inactive”. Under `C[C@@H](NC(=O)[C@@H]1[C@@H](CO)[C@@H]2Cn3c(cccc3=O)[C@@H]2N1CC1CCCC1)c1ccccc1` stands “inactive”. Under `CC(Oc1ccc2ccc(=O)oc2c1)C(=O)NC(Cc1c[nH]c2ccc(O)cc12)C(=O)O` (centres undefined) stands “inactive”; under `O=C(N[C@@H]1CC[C@H](CCNC(=O)C2CCCCC2)O[C@@H]1CO)c1ccccn1`, “inactive”.

For the molecule `CCCc1cc(CNC(=O)C2CCC(=O)N(CCc3cccc(F)c3)C2)on1` (centres undefined), the result was inactive. For `COc1ccc(CCN2CC(C(=O)NCCc3ncccc3C)CCC2=O)cc1` (centres undefined), the result was inactive. Under `Nc1ccc2oc(-c3ccccc3Cl)cc(=O)c2c1O` stands “inactive”. The value for `Cc1ccc(OCCCCNC(C)c2ccccc2)c(C)c1` (centres undefined) was “inactive”; that for `COc1ccc(Cl)cc1-c1cc(C(=O)N[C@H](C)c2ccccc2)[nH]n1` was “inactive”.

With `CC(C)c1ccccc1OCCCCN1CCCCC1`, the call was inactive. Under `Cc1cc(O)c(C(C)C)cc1NC(=O)c1ccccc1Cl` stands “inactive”. Under `Cc1noc(C)c1NC(=O)N(C)C[C@H]1OCCCC[C@H](C)Oc2ccc(NC(=O)NC(C)C)cc2C(=O)N([C@H](C)CO)C[C@@H]1C` stands “inactive”; under `CCOC(=O)c1cn(CC)c2cc3c(cc2c1=O)OCO3`, “inactive”; under `Cc1ccc(NC(=O)c2cc(-c3cc(Cl)ccc3C)n[nH]2)cc1NS(C)(=O)=O`, “inactive”. Under `O=C(NCc1ccccc1)[C@H]1CCCN1C(=O)[C@@H]1CCCN1C(=O)c1ccc(Cl)cc1Cl` stands “inactive”. As for `O=C(NCc1ccccc1)c1ccccc1`, the outcome was inactive.

Consider `Cc1noc(C)c1NC(=O)Nc1cccc2c1O[C@@H](CN(C)S(=O)(=O)c1ccc(F)cc1)[C@@H](C)CN([C@@H](C)CO)C2=O`, for which the molecule was called inactive. The value for `Fc1ccc(CNC2CCN(Cc3ccccc3)CC2)cc1` was “inactive”; that for `C=CCOc1ccccc1CNn1c(C)n[nH]c1=S` was “inactive”; that for `CN(Cc1ccccc1)C(=O)c1nc[nH]c1C(=O)N1CCN(C(=O)OC(C)(C)C)CC1` was “inactive”. The value for `COC(=O)C[C@H]1CC[C@H]2[C@@H](COc3ccc(NC(=O)c4cnccn4)cc3C(=O)N2C)O1` was “inactive”; that for `CCCCOc1ccc(C(=O)NCCOc2cccc(OC)c2)cc1` was “inactive”; that for `CS(=O)(=O)NCc1ccc(C(=O)NCCOc2ccccc2)cc1` was “inactive”.

Turning to `Cc1c(Cl)cccc1NC(=O)CNC(=O)C1CC(=O)N(C2CCCC2)C1` (centres undefined), the molecule was called inactive.

Consider `Cc1noc(C)c1NC(=O)Nc1ccc2c(c1)C(=O)N([C@@H](C)CO)C[C@H](C)[C@@H](CN(C)C(=O)CCCN(C)C)OCCCC[C@@H](C)O2`, for which the outcome was inactive. The value for `CN(C)CCCNC(=O)OC1CC2CC1[C@H]1CCCCN1C2=O` (some centres undefined) was “inactive”.

Turning to `CCCNC(=O)OC1CC2CC1[C@H]1CCCCN1C2=O` (some centres undefined), the molecule was called inactive. The value for `O=C(NCc1ccccn1)C(=O)NCC1OCCN1S(=O)(=O)c1ccc(Br)cc1` (centres undefined) was “inactive”; that for `COc1ccc(Cl)cc1NC(=O)CN(C)C(=O)C1COc2ccccc2O1` (centres undefined) was “inactive”. `Cc1noc(C)c1S(=O)(=O)Nc1ccc2c(c1)C(=O)N([C@@H](C)CO)C[C@@H](C)[C@H](CN(C)C(=O)Nc1ccccc1)OCCCC[C@@H](C)O2`: the molecule was called inactive. Under `Cc1cc(C)n2c(NC3CCCCC3)c(-c3ccccn3)nc2n1` stands “inactive”; under `Cc1cc(C)n2c(Nc3ccc4c(c3)OCCO4)c(CC(C)C)nc2n1`, “inactive”; under `COC(=O)C[C@@H]1OC[C@H](Cc2ccccc2)N1S(=O)(=O)c1ccc(C)cc1`, “inactive”. For the molecule `Cc1ccc(S(=O)(=O)N2CCN(C(=O)C(O)c3ccccc3)CC2)cc1` (centres undefined), the call was inactive. `Cc1ccc(S(=O)(=O)N2CCN(C(=O)COC(=O)Cc3ccc(Cl)cc3)CC2)c(C)c1`: the outcome was inactive. The value for `COc1ccc(C(C(=O)NCc2ccccc2)n2c(-c3ccncc3)nc3ccccc32)cc1` (centres undefined) was “inactive”. Under `CN(C)c1ccc(CNS(=O)(=O)c2ccc3c(c2)C(C)(C)C(=O)N3C)cc1` stands “inactive”.

With `C[C@H]1CCCCO[C@H](CN(C)S(=O)(=O)c2ccc(Cl)cc2)[C@@H](C)CN([C@@H](C)CO)C(=O)c2cc(NC(=O)Cc3ccccc3)ccc2O1`, the outcome was inactive.

For `COc1ccccc1CCNS(=O)(=O)CCNC(=O)c1ccc2c(c1)OCO2`, the molecule was called inactive. Under `COc1ccc(OC)c(S(=O)(=O)N2CCN(c3c(C)cccc3C)CC2)c1` stands “inactive”; under `COc1ccc(-c2cnc3c(NC(C)=O)cc(-c4ccccc4OC)cn23)cc1OC`, “inactive”. As for `COc1ccc(C2=Nn3c(nnc3-c3ccccc3Cl)SC2)cc1OCC1CC1`, the result was inactive. The value for `CCCNC(=O)N1C[C@H](O)COC[C@@H]2O[C@@H](CC(=O)N3CCOCC3)CC[C@H]21` was “inactive”; that for `COc1ccc(C(C)(NC(C)=O)c2nc(-c3cccc(F)c3)cs2)cc1` (centres undefined) was “inactive”. Under `O=C(CCc1nc2ccccc2c(=O)[nH]1)N1CCCc2ccccc21` stands “inactive”; under `C[C@@H]1CN([C@@H](C)CO)C(=O)c2cc(C#CCc3ccccc3)cnc2O[C@@H]1CN(C)C(=O)C1CCOCC1`, “inactive”; under `c1ccc(-c2csc(-c3ccc(-c4csnn4)cc3)n2)cc1`, “inactive”. `O=C(NCC1CC1)C1(S(=O)(=O)c2ccccc2)CC=CC1`: the outcome was inactive. With `CCOC(=O)CN1CC23C=CC(O2)C(C(=O)NCCc2ccccc2)C3C1=O` (centres undefined), the result was inactive. The value for `CCOC(=O)N1CCN(Cc2nc3cc(NC(=O)CC)ccc3n2CC)CC1` was “inactive”. In the case of `COc1cc(NC(C)=O)c2ncccc2c1Br`, the call was inactive. Under `COc1ccc(CN2CCC[C@]3(N[C@H](c4ccc(OC)cc4)[C@@H]4C(=O)N(C)C(=O)[C@@H]43)C2=O)cc1` stands “inactive”; under `O=C(O)CNC(=O)c1ccc(NS(=O)(=O)c2ccc3ccccc3c2)cc1`, “inactive”; under `Cc1cc(Br)ccc1NC(=O)CN(C)C(=O)COc1cccc2c1OC(C)(C)C2`, “inactive”. The value for `O=C1N2CCCCC1(c1ccccc1)CCCC2` was “inactive”.

Regarding `COCCCN1C(=O)C(CC(=O)NC2CCCCC2)CC(C(=O)N(C(C)C)C(C)C)=C1C` (centres undefined), the outcome was inactive. The value for `COc1ccc(N(CC(=O)N2CCN(C)CC2)S(=O)(=O)c2cc(C)ccc2OC)cc1Cl` was “inactive”; that for `COc1ccc(-c2ccccc2)cc1NC(=O)c1cccs1` was “inactive”; that for `O=C(Nc1ccc(S(=O)(=O)NC2=NCCCCC2)cc1)c1cccs1` was “inactive”.

As to `CC(C)NC(=O)N(C)C[C@@H]1Oc2ccc(NC(=O)Cc3cn(C)c4ccccc34)cc2C(=O)N([C@@H](C)CO)C[C@H]1C`, the call was inactive. The value for `OC(COC(c1ccc(Cl)cc1)c1ccc(Cl)cc1)CN1CCN(c2ccccn2)CC1` (centres undefined) was “inactive”.

`CCN(CC)c1ccc(/C=N/N2C(=O)c3ccccc3C2=O)c(O)c1`: the call was inactive. As to `CCc1ccccc1OCC(=O)NNCC(=O)Nc1cccc(C#N)c1`, the molecule was classed as inactive. The value for `COc1cccc(NC(=O)CCN2C(=O)C3CC=CCC3C2=O)c1` (centres undefined) was “inactive”; that for `CC(=O)N1[C@H](CO)[C@@H](c2ccc(-c3cccc(F)c3)cc2)[C@H]1CNC(=O)C1CC1` was “inactive”. For the molecule `COc1ccc([C@H]2C[C@@H](n3cc(C4CC4)nn3)[C@H](O)CN2Cc2cccs2)cc1`, the outcome was inactive. The value for `C[C@H](NC(=O)C1CCN(S(=O)(=O)c2ccccc2)CC1)C(=O)NCc1cccnc1` was “inactive”; that for `COc1ccc(C(=O)N2CCCCC2c2cc(C(=O)NCc3cccnc3)no2)cc1` (centres undefined) was “inactive”; that for `CC(C)[C@H](NC(=O)c1cccs1)C(=O)N1CCC[C@H]1C(=O)NCc1ccccc1` was “inactive”.
